In the supplement of paper PMC11001985:
A number with no mark means an inactive call.

Compound: C#CCNC(=O)CCSSCCC(=O)NCCc1ccc(C=O)c(C=O)c1
Assay: lysine labeling ratio R10:1 (500 µM / 50 µM probe), SILAC-ABPP in living cells; higher = lower intrinsic lysine reactivity toward the probe, active = 2 or less
Settings: HeLa; probe concentrations 500 vs 50 µM
In short: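 In PBS at room temperature, living HeLa cells grown with SILAC light or heavy labels were treated with 50 µM or 500 µM of an alkyne-tagged, disulfide-linked lysine probe, with label swaps in both directions. Analysis was by LC-MS/MS on a TIMS-TOF Pro after click to biotin-azide, neutravidin capture and DTT release. For each lysine, R is the median across forward and reverse replicates of the filtered median high-probe/low-probe MS1 peptide ratio, capped at 20.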

Sequence of UniProt P17844 (P17844 whole entry): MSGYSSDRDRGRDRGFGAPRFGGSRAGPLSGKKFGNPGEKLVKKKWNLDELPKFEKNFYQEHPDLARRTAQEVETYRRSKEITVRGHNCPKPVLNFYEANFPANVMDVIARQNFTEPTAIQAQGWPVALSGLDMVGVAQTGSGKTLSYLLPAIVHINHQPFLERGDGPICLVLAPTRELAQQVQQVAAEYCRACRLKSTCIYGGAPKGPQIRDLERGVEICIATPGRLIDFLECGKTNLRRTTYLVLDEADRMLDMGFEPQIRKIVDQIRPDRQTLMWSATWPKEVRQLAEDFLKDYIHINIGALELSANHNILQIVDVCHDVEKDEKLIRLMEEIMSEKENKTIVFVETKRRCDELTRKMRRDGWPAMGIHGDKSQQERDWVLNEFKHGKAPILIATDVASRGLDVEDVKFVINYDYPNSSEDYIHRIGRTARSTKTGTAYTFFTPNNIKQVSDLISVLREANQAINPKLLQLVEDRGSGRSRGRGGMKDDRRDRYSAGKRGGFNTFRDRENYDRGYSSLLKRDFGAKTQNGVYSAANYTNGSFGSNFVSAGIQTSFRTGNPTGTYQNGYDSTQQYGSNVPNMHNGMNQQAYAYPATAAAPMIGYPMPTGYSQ
Sequence of UniProt P35579 (P35579 whole entry): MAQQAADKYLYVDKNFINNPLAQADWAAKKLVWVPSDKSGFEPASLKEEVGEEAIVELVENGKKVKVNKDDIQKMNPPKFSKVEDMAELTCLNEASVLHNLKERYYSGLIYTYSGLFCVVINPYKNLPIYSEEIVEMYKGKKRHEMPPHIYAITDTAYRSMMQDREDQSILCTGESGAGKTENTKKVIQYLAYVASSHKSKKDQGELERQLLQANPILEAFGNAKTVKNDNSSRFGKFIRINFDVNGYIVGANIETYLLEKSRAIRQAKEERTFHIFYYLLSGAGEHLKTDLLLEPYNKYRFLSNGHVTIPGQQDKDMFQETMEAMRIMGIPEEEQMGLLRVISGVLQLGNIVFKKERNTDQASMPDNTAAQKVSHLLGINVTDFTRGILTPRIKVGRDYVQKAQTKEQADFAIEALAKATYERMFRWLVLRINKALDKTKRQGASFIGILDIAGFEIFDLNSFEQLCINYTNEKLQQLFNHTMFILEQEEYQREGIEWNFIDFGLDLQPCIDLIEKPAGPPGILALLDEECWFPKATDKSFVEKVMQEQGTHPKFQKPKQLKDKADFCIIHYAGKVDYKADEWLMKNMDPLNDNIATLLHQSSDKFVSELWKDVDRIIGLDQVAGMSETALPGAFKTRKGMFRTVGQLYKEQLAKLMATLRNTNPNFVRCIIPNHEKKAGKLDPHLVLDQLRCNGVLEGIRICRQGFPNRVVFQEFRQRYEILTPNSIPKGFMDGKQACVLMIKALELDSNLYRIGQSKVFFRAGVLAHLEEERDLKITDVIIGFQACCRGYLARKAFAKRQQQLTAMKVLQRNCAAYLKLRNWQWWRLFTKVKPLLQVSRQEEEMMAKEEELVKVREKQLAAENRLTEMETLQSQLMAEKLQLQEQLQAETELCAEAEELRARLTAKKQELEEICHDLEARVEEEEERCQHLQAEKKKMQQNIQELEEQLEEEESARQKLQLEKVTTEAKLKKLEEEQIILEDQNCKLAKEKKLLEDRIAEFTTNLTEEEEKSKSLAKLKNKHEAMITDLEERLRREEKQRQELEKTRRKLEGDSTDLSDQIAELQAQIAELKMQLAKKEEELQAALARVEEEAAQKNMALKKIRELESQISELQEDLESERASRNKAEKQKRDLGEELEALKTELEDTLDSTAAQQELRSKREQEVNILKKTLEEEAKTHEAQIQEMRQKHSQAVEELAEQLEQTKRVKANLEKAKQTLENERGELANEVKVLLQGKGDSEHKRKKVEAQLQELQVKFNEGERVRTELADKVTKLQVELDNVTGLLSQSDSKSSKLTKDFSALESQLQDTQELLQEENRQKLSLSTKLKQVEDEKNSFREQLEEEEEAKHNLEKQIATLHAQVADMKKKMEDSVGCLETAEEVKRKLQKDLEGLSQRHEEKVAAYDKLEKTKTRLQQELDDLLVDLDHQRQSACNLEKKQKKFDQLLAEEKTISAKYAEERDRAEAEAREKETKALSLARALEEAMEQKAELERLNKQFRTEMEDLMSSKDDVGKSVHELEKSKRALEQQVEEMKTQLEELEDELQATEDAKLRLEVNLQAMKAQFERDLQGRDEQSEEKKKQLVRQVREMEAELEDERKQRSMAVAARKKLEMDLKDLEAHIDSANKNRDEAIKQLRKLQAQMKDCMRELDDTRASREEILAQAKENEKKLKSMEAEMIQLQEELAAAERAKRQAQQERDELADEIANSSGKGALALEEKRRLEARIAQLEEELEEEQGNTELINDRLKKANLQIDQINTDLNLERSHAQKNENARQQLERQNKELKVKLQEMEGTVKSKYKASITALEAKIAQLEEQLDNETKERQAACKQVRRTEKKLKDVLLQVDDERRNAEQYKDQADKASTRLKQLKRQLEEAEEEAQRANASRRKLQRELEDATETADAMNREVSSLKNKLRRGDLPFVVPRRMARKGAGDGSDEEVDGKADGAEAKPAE
Sequence of UniProt Q32P28 (Q32P28 whole entry): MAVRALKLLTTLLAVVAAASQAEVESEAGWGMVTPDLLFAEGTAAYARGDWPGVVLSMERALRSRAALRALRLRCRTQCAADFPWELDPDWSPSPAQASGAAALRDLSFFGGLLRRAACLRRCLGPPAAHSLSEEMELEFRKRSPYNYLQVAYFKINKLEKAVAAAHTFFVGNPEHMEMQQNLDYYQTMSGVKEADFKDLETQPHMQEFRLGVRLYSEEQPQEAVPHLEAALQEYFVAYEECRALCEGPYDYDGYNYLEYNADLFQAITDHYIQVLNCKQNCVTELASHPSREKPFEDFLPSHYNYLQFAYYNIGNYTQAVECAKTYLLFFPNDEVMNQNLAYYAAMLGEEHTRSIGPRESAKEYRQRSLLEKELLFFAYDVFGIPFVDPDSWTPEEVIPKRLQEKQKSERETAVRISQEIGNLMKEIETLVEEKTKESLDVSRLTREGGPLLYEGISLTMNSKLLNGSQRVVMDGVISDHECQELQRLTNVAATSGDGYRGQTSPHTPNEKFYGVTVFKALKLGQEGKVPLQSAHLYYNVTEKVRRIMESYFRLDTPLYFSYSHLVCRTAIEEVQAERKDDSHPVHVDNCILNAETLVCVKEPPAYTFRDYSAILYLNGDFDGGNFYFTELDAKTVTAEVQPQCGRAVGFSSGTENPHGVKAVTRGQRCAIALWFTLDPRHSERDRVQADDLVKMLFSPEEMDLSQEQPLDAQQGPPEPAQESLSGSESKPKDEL
Sequence of UniProt P53621 (P53621 whole entry): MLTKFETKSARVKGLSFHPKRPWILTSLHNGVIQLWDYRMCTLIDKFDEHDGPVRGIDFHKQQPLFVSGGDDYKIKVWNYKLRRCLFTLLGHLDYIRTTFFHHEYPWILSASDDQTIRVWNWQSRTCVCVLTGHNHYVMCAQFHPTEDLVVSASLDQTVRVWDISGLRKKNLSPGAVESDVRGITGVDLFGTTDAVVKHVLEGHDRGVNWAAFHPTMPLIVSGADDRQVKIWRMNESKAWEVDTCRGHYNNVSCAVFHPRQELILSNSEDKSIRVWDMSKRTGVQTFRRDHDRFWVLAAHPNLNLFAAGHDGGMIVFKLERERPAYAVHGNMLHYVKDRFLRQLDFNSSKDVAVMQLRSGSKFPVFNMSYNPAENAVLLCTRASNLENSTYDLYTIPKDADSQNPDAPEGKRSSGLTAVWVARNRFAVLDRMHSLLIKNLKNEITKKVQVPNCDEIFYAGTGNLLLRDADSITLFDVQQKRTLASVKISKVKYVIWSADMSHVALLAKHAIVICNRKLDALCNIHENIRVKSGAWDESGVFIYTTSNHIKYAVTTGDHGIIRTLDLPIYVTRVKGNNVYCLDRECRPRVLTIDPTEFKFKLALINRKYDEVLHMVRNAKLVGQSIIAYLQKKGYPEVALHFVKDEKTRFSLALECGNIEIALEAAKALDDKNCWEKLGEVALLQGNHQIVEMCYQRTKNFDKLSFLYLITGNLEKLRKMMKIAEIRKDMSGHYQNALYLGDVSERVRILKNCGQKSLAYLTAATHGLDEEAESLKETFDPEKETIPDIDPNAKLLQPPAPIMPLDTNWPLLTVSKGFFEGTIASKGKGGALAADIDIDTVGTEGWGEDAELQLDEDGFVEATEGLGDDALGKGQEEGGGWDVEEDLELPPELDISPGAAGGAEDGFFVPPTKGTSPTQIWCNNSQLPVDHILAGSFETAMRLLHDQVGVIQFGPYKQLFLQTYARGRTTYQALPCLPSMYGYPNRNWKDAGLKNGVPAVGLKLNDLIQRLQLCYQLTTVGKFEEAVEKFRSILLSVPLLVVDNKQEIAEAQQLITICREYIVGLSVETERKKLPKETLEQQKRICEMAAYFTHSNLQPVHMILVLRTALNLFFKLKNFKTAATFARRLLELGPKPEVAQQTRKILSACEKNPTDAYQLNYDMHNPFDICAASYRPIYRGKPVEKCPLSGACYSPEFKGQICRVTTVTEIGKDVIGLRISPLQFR
Sequence of UniProt Q10471 (Q10471 whole entry): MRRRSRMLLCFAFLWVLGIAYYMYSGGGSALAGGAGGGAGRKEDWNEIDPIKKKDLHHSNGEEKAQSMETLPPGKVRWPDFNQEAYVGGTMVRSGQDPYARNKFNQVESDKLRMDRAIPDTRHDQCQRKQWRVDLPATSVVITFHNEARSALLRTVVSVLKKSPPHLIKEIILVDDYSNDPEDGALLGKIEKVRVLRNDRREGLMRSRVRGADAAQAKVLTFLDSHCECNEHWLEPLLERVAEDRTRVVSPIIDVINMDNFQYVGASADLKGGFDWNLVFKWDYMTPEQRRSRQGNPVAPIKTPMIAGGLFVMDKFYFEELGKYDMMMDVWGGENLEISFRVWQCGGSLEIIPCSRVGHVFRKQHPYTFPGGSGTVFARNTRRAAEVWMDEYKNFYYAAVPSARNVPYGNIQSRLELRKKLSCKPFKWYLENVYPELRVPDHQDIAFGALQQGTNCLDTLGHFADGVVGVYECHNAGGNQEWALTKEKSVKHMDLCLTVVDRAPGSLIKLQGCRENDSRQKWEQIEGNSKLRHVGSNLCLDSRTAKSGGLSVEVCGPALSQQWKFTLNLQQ

| Target | lysine labeling ratio R10:1 |
| --- | --- |
| DDX23 (lysine site: K196) (UniProt Q9BUQ8) | 1.64 (active) |
| DBN1 (lysine site: K248) (UniProt Q16643) | 0.855 (active) |
| ACIN1 (lysine site: K143) (UniProt Q9UKV3) | 0.535 (active) |
| DDX5 (lysine site: K80) (UniProt P17844) | 3.64 |
| MYH9 (lysine site: K1219) (UniProt P35579) | 2.49 |
| RAB11B (lysine site: K179) (UniProt Q15907) | 3.25 |
| FRAS1 (lysine site: K2523) (UniProt Q86XX4) | 2.03 |
| RARS (lysine site: K60) (UniProt P54136) | 3.02 |
| UniProt Q15149 (lysine site: K567) | 14.2 |
| PAICS (lysine site: K261) (UniProt P22234) | 0.93 (active) |
| MYH9 (lysine site: K1775) (UniProt P35579) | 3.47 |
| HNRNPU (lysine site: K352) (UniProt Q00839) | 2.95 |
| KPNB1 (lysine site: K376) (UniProt Q14974) | 2.54 |
| M6PR (lysine site: K50) (UniProt P20645) | 2.84 |
| DDX5 (lysine site: K391) (UniProt P17844) | 10.4 |
| FLNA (lysine site: K1294) (UniProt P21333) | 2.32 |
| CD58 (lysine site: K167) (UniProt P19256) | 2.06 |
| GANAB (lysine site: K269) (UniProt Q14697) | 2.12 |
| CACNA2D1 (lysine site: K106) (UniProt P54289) | 3.84 |
| DYNC1H1 (lysine site: K4406) (UniProt Q14204) | 3.65 |

| Target | lysine labeling ratio R10:1 |
| --- | --- |
| FLNB (lysine site: K746) (UniProt O75369) | 3.48 |
| UniProt P62277 (lysine site: K43) | 7.76 |
| B4GAT1 (lysine site: K60) (UniProt O43505) | 7.79 |
| UniProt P62826 (lysine site: K134) | 4.19 |
| AGRN (lysine site: K1934) (UniProt O00468) | 2.08 |
| UniProt Q32P28 (lysine site: K662) | 5.32 |
| COL5A1 (lysine site: K69) (UniProt P20908) | 2.04 |
| ATAD3B (lysine site: K104) (UniProt Q5T9A4) | 0.547 (active) |
| XRCC6 (lysine site: K238) (UniProt P12956) | 0.959 (active) |
| ATP1B1 (lysine site: K277) (UniProt P05026) | 17.2 |
| MYO1C (lysine site: K404) (UniProt O00159) | 1.66 (active) |
| TXLNA (lysine site: K240) (UniProt P40222) | 1.67 (active) |
| HNRNPM (lysine site: K145) (UniProt P52272) | 2.08 |
| FOLR1 (lysine site: K97) (UniProt P15328) | 4.12 |
| PTGES2 (lysine site: K233) (UniProt Q9H7Z7) | 2.07 |
| ITGAV (lysine site: K149) (UniProt P06756) | 4.46 |
| UniProt P62280 (lysine site: K30) | 4.32 |
| GALNT2 (lysine site: K509) (UniProt Q10471) | 3.5 |
| UniProt P62701 (lysine site: K233) | 4.48 |
| COPA (lysine site: K480) (UniProt P53621) | 4.64 |
